Compound activity deposited in PubChem by several laboratories.
Most compounds without a hit are left out; they make up all but 3.2% or so of the library.
MEKK3 PB1 HTS – MEKK3-MEK5 PB1 interaction, increase or decrease; Q99759; bead-based flow cytometry, Alexa488-MEK5 binding to MEKK3; actives lie on both sides; 0 = blocked by unlabeled MEK5, 100 = vehicle; binding response (% of control), % at 10 µM; 290,000 tested, 1.4% active; AID 1529;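 active = binding response more than 3 SD above or below the average of its plate-row segment, actives on both sides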;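 also: Alexa488 bead fluorescence after subtracting the streptavidin-only scavenger bead signal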
Target sequence (Q99759 whole entry, looked up): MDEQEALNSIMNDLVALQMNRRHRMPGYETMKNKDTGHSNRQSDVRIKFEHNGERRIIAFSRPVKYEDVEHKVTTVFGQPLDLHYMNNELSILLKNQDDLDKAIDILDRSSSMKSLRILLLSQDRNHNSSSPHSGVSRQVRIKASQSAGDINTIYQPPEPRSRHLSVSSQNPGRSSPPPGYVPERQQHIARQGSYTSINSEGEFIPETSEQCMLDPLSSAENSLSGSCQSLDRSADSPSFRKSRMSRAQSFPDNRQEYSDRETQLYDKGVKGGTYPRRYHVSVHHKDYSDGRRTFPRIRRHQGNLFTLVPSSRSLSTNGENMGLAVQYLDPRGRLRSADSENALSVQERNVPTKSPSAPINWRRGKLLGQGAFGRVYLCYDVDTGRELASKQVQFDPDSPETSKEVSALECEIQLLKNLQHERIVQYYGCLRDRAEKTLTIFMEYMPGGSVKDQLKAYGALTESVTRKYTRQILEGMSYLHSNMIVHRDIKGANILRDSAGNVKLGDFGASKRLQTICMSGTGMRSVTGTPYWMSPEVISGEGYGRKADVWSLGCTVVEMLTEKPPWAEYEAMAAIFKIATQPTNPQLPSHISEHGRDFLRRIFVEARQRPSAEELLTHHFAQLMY
MEKK2 WT-MEK5 – raises or lowers MEK5 binding to wildtype human MEKK2 PB1 domain; bead flow cytometry, Alexa488-MEK5 binding to MEKK2 WT; actives lie on both sides; AID 1531; Q9Y2U5; binding response (% of control), % at 10 µM; 290,000 tested, 1.1% active; in the data active = binding response below about 67% or above about 130%
MEKK2mut PB1 HTS – signal of MEK5 binding to mutant human MEKK2 PB1 domain; 290,000 tested, 0.35% active; percent response, % at 10 µM; bead flow cytometry, Alexa488-MEK5 binding to MEKK2 mutant; in the data active = percent response above about 24%, passing the limit was not always enough
CendR NRP1 mod – NRP-1/CendR interaction modulation; FAM-RPARPAR peptide binding to NRP-1, fluorescence polarization; 360,000 tested, 0.85% active; AID 602438; O14786; inhibition, % at 25 µM;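 active = inhibition or corrected inhibition above about 18%, plus a signal ratio from 0.5 to 1.5, limit read from the data, passing the limit was not always enough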
SKN-1 block – C. elegans SKN-1 inhibition; C. elegans VP596 Pgst-4::GFP/RFP ratio, acrylamide-induced, 24 h; inhibition, % at 21.8 µM; 360,000 tested, 0.49% active; AID 624304;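 active = interference check ratio from 0.5 to 1.5 plus GFP to RFP signal ratio inhibition reaching or exceeding a fixed threshold, cut at about 30% in these data, passing the limit was not always enough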
MEKK2wt confirm – raises or lowers MEK5 binding to wildtype human MEKK2, retest | shares compounds with MEKK3 PB1 HTS | bead flow cytometry, Alexa488-MEK5 binding to MEKK2 WT; actives lie on both sides | binding response (% of control), % at 10 µM | 5,900 tested, 2.4% active; in the data active = binding response below about 16% or above about 210%; inactive = in between
MEKK2mut-MEK5 – signal of MEK5 binding to mutant human MEKK2, retest. shares compounds with MEKK3 PB1 HTS. bead flow cytometry, Alexa488-MEK5 binding to MEKK2 mutant. percent response, % at 10 µM. 5,900 tested, 2% active; in the data active = percent response mostly above about 71%, no sharp cut-off; inactive = mostly below about 38%;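 also: higher means compound restores mutant binding toward wildtype level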
MEKK3 confirm – MEKK3-MEK5 PB1 inhibition, single concentration confirmation. shares compounds with MEKK3 PB1 HTS. bead flow cytometry, Alexa488-MEK5 binding to MEKK3; hits give low values. binding response (% of control), % at 10 µM. 5,900 tested, 1.8% active. AID 1894;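 active = binding response below 72% of control, or above a set upper limit, though filed actives all read lower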;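 also: 100% = DMSO only wells and 0% = binding blocked by excess unlabeled MEK5; lower values mean stronger disruption of MEK5 binding to MEKK3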
* hit, by the source's call; nt = no result shown; [ ] = remark or other dose.

SMILES	MEKK3 PB1 HTS	MEKK2 WT-MEK5	MEKK2mut PB1 HTS	CendR NRP1 mod	SKN-1 block	MEKK2wt confirm	MEKK2mut-MEK5	MEKK3 confirm
Cc1ccc2nc(/N=C(\N)NC(=O)NC3CCCCC3)nc(C)c2c1	103	141*	25	-6	29	135	27	108
COc1ccccc1N(C)S(=O)(=O)c1ccc(C(=O)OCC(=O)Nc2ccccc2F)cc1	46*[inhibitor]	45*[inhibitor]	-16	1	2	94	0	99
CCOC(=O)CNC(=O)Nc1nnc(-c2ccc(OCC)cc2)o1	48*[inhibitor]	56	-11	0	2	97	-1	100
COc1ccc(OCCCC(=O)N2CCCc3ccccc32)cc1	97	98	-8	7	-19	nt	nt	nt
COc1ccc(C(=O)Nc2nc(-c3ccccn3)cs2)cc1S(=O)(=O)N1CCOCC1	nt	nt	nt	-8	-7	nt	nt	nt
CCOC(=O)/C(=N/Nc1ccccc1)c1csc(Nc2ccccc2)n1	96	109	2	5	16	nt	nt	nt
CN(C)CCCn1c(SCC(=O)Nc2nc(-c3cccc(Br)c3)cs2)nc2ccccc2c1=O	128*	265*	55*	12	8	272*	166*	114
CCN(CC)C(=O)CSc1nnc(-c2ccccn2)n1Cc1ccccc1	112	110	4	0	-6	nt	nt	nt
C=CCSc1nc2c(c(=O)[nH]1)C(c1ccccc1)C(C#N)=C(N)O2 (stereo not drawn)	132*	108	30	-1	-7	98	-5	97
CC(C)C[C@H]1COc2cc(N3CCC[C@H]3CO)ccc2S(=O)(=O)N1	nt	nt	nt	2	23	nt	nt	nt
O=C(NCCCO)/C(=C\c1ccco1)NC(=O)c1ccco1	111	117	16	-2	6	nt	nt	nt
CN1CCN(CCC(=O)Nc2ccccc2)CC1	91	91	10	5	26	nt	nt	nt
Cn1c(SCC(=O)N2CCN(S(=O)(=O)c3ccc(Cl)cc3)CC2)nc2ccccc21	133*	129	8	6	10	102	6	103
COCC(=O)N1CCC(Oc2ccc(C(=O)N3CCSCC3)cc2)CC1	105	110	10	1	8	nt	nt	nt
CCN(CC)c1ccc(NC(=O)CN2CCN(CC(=O)Nc3ccccc3F)CC2)cc1	122*	124	13	6	-20	104	2	97
CCC(/C=C1\Sc2ccc(OC)cc2N1CC)=C\c1sc2ccc(OC)cc2[n+]1CCCS(=O)(=O)[O-]	56*[inhibitor]	6.0*[inhibitor]	-45	5	47	17*[inhibitor]	-32	64*
COc1ccc(N=C2S/C(=C\c3cccs3)C(=O)N2CC(C)C)cc1	82*[inhibitor]	90	-7	0	10	103	-1	107
O=C(NC(=S)N1CCN(Cc2ccc3c(c2)OCO3)CC1)c1ccc(Cl)cc1	104	121	55*	0	-3	106	4	105
CCOC(=O)c1c(CSCc2ccccc2)oc2ccc(O)c(CN(C)C)c12	104	137*	18	-1	3	139	21	106
COCC(=O)OCC(=O)Nc1ccc(Cl)cc1[N+](=O)[O-]	32*[inhibitor]	44*[inhibitor]	-19	-22	-3	99	-2	101
CC(C)c1ccc(NC(=O)C2CCC(CNC(=O)[C@@H]3Cc4ccccc4CN3)CC2)cc1 (stereo partly drawn)	99	100	0	6	4	nt	nt	nt
O=C(c1ccccc1)c1ccc(N2CCN(C(=O)c3ccc(F)cc3F)CC2)c(F)c1	nt	nt	nt	-8	6	nt	nt	nt
CC1CN(C(=O)c2cc3ccccc3oc2=O)CC(C)O1 (stereo not drawn)	82*[inhibitor]	96	-8	0	6	101	-2	99
COc1cc(-c2nc(-c3ccc(NC(=O)c4ccc5c(c4)OCO5)cc3)no2)cc(OC)c1OC	111	45*[inhibitor]	-2	-17	18	101	-5	96
O=C(CN1C(=O)CSCC1=O)Nc1ccc2c(c1)OCO2	136*	103	0	0	-2	100	2	104
SMILES	MEKK3 PB1 HTS	MEKK2 WT-MEK5	MEKK2mut PB1 HTS	CendR NRP1 mod	SKN-1 block	MEKK2wt confirm	MEKK2mut-MEK5	MEKK3 confirm
CCn1c(C(=O)O)c(CC(=O)Nc2ccc(Br)cc2C)c2ccccc21	97	99	2	-2	32	nt	nt	nt
O=c1c2cc(Cl)ccc2oc2nc3n(c(=O)c12)CCCS3	74*[inhibitor]	81	-9	-10	-11	102	4	102
Cc1ccc(S(=O)(=O)N2[C@H](CC(=O)c3cccs3)OC[C@@H]2C)cc1	nt	nt	nt	-1	-3	nt	nt	nt
O=C(O)CC(NS(=O)(=O)c1c(F)cc(F)cc1Br)c1ccccc1Cl (stereo not drawn)	115	114	279*	-1	7	101	-7	98
Clc1ccc(OCCCNCc2ccccc2)c2ccccc12	117	253*	28*	5	-5	161	29	102
O=C(CSc1nc(=O)n2ccccc2n1)OCc1ccccc1	nt	nt	nt	0	-15	nt	nt	nt
Cc1ccc(S(=O)(=O)N2CCCN(S(=O)(=O)c3ccc(C)cc3)CC2)cc1	36*[inhibitor]	48	-20	-1	-2	102	2	101
C[C@@H]1COc2cccc(N3CCSCC3)c2S(=O)(=O)N1	nt	nt	nt	-1	-24	nt	nt	nt
Cc1ccc(-c2nnn(CC(=O)NC3CCN(Cc4ccccc4)CC3)n2)cc1	71*[inhibitor]	111	1	-2	-6	110	0	105
CCOc1ccc(NC(=O)CC2C(=O)N(c3ccccc3)C(=S)N2Cc2ccccn2)cc1 (stereo not drawn)	1.0*[inhibitor]	1.0*[inhibitor]	-18	6	10	107	3	101
CC1CCCN(CCCN2C(=O)C3C(C(=O)Nc4cccc(Cl)c4)C4C=CC3(O4)C2C(=O)NC2CCCCC2)C1 (stereo not drawn)	103	117	11	0	-7	nt	nt	nt
N=C1/C(=C\c2ccc(SCc3ccccc3)o2)C(=O)N=C2SC(CC(=O)N3CCOCC3)=NN12	48*[inhibitor]	50	-12	-72	0	94	-6	94
CC(C)(C)S(=O)(=O)c1cnc(-c2cnccn2)nc1N	134*	114	29	-11	6	94	-6	98
CCN(CC)c1nc(-c2ccc(C(=O)NN)cc2)nc(-c2ccc(C(=O)NN)cc2)n1	108	106	8	9	4	nt	nt	nt
O=C(CSc1nc2cc(S(=O)(=O)N3CCOCC3)ccc2o1)NC1CCCc2ccccc21 (stereo not drawn)	2.0*[inhibitor]	3.0*[inhibitor]	-21	-7	11	98	0	101
